What all share (test): NCI-60 one-dose screen, 48 h (100 = growth as untreated, 0 = no growth, -100 = all killed)
One experiment has as its system HCT-15 colon. The following applies: 10 µM unless noted.
The test system of the next experiment is HT29 colon. As to conditions: 10 µM unless noted.
A further experiment concerns SNB-75 CNS. As to conditions: 10 µM unless noted.
A further experiment relates to SNB-19 CNS. As to conditions: 10 µM unless noted.
The next experiment concerns PC-3 prostate. The following applies: 10 µM unless noted.
Another experiment relates to SK-MEL-5 melanoma. The following applies: 10 µM unless noted.
Another experiment has as its system UACC-62 melanoma. The following applies: 10 µM unless noted.
The test system of a further experiment is LOX IMVI melanoma. As to conditions: 10 µM unless noted.
The test system of the next experiment is SK-MEL-28 melanoma. As to conditions: 10 µM unless noted.
Another experiment has as its system SK-MEL-2 melanoma. As to conditions: 10 µM unless noted.
The subject of a further experiment is EKVX NSCLC. As to conditions: 10 µM.
A further experiment has as its system SN12C renal. The following applies: 10 µM unless noted.
A further experiment deals with UO-31 renal. The following applies: 10 µM unless noted.
The test system of a further experiment is TK-10 renal. The following applies: 10 µM unless noted.
The next experiment concerns ACHN renal. As to conditions: 10 µM unless noted.
The next experiment relates to CAKI-1 renal. The following applies: 10 µM unless noted.
A further experiment has as its system A498 renal. As to conditions: 10 µM unless noted.
The subject of a further experiment is CCRF-CEM leukemia. The following applies: 10 µM.
For another experiment, the system named is MOLT-4 leukemia. The following applies: 10 µM unless noted.
The next experiment deals with U251 CNS. As to conditions: 10 µM unless noted.

Compounds without any hit were thinned out: in the full panel of roughly 83,000, 20% have a hit.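 Activity criterion: percent growth below 10, measured after cells in 96-well plates were exposed to a single compound concentration for 48 hours.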 A number with no mark means an inactive call. The source made the active and inactive calls.

On to `N=C(N)c1ccc(-c2ccc(-c3ccc(Cl)cc3)s2)s1`, for which the growth is -84.8% (active) with HCT-15 colon; -33.3% (active) in the experiment on HT29 colon; -96.4% (active) in the experiment with SNB-75 CNS; -81.8% (active) in the experiment on SNB-19 CNS; -91% (active) in the experiment with PC-3 prostate; 2.66% (active) in the experiment on SK-MEL-5 melanoma. In addition, the growth with UACC-62 melanoma is -31.2% (active); with LOX IMVI melanoma, -89.4% (active); in the experiment with SK-MEL-28 melanoma, -87.8% (active); in the experiment on SK-MEL-2 melanoma, -29.6% (active); in the experiment on EKVX NSCLC, -70.7% (active); in the experiment with SN12C renal, -50% (active). In addition, the growth in the experiment on UO-31 renal was -87.5% (active); in the experiment with TK-10 renal, -55.3% (active); in the experiment on ACHN renal, -97% (active); in the experiment on CAKI-1 renal, -11.6% (active); in the experiment on A498 renal, 50.9%; in the experiment with CCRF-CEM leukemia it was -70.8% (active). In addition, the growth in the experiment with MOLT-4 leukemia was -59.6% (active).

On to `COc1cc(C(=O)Nc2ccc(N(C)C)cc2)cc(OC)c1OC`, for which the growth in the experiment on HCT-15 colon was 73.3%; with HT29 colon, 86.2%; in the experiment with SNB-75 CNS it was 74.9%; in the experiment with U251 CNS, 95.4%; with PC-3 prostate, 91.4%; with SK-MEL-5 melanoma it was 89.9%. The growth in the experiment on UACC-62 melanoma was 82%; in the experiment with LOX IMVI melanoma, 93.3%; in the experiment with SK-MEL-28 melanoma, 81.9%; with SK-MEL-2 melanoma, 78.8%; in the experiment with SN12C renal it was 94.2%; in the experiment with UO-31 renal, 85.8%. The growth in the experiment on ACHN renal was 93.1%; with CAKI-1 renal, 91.1%; in the experiment with A498 renal, 82.1%; in the experiment on MOLT-4 leukemia, 92%.

For `CCOC(=O)c1c(C)oc2ncnc(Nc3ccc(NC(=O)Nc4cccc(Cl)c4)cc3)c12`, the growth in the experiment with HCT-15 colon is 59%; with HT29 colon, 37.1%; in the experiment with SNB-75 CNS, 70.6%; in the experiment on SNB-19 CNS it was 84.7%; in the experiment with PC-3 prostate, 41.2%; in the experiment with SK-MEL-5 melanoma, 53%. Also, the growth in the experiment with UACC-62 melanoma was 69.1%; in the experiment with LOX IMVI melanoma, 64.1%; in the experiment with SK-MEL-28 melanoma, 61.8%; in the experiment on SK-MEL-2 melanoma, 72.7%; in the experiment with EKVX NSCLC it was 72.3%; in the experiment with SN12C renal, 74%. The growth is 50.4% in the experiment with UO-31 renal; 57.5% in the experiment with ACHN renal; 90.8% in the experiment with CAKI-1 renal; 63% in the experiment with A498 renal; 31.5% in the experiment with CCRF-CEM leukemia; 49.3% with MOLT-4 leukemia.

Turning to `COc1nc(OC)nc(-c2cc(-c3cc(OC)c(OC)c(OC)c3)no2)n1`, the growth was 103% in the experiment with HCT-15 colon; 100% in the experiment with HT29 colon; 97.2% in the experiment with SNB-75 CNS; 96.9% in the experiment on SNB-19 CNS; 86.3% with PC-3 prostate; 97.6% in the experiment with UACC-62 melanoma. The growth in the experiment on LOX IMVI melanoma is 104%; in the experiment with SK-MEL-28 melanoma, 115%; in the experiment on SK-MEL-2 melanoma it was 108%; in the experiment with EKVX NSCLC, 103%; in the experiment with SN12C renal, 94.6%; in the experiment with UO-31 renal it was 71.3%. In addition, the growth was 101% with TK-10 renal; 108% with ACHN renal; 96.1% in the experiment with CAKI-1 renal; 82.5% with A498 renal; 91.3% in the experiment on CCRF-CEM leukemia; 92.6% with MOLT-4 leukemia.

Take `Nc1nc2c(c3cnccc13)C(c1cccc(Br)c1)Cc1cnccc1-2` (stereo not given): the growth is 7.06% (active) with HCT-15 colon; 4.32% (active) with HT29 colon; 18.9% with SNB-75 CNS; 24% in the experiment with SNB-19 CNS; 11.6% in the experiment with PC-3 prostate; -30.4% (active) in the experiment on SK-MEL-5 melanoma. For the same compound, the growth was 21.8% in the experiment with UACC-62 melanoma; 8.43% (active) in the experiment on LOX IMVI melanoma; 49.4% with SK-MEL-28 melanoma; 27.2% with SK-MEL-2 melanoma; 27.6% in the experiment on EKVX NSCLC; 27.5% in the experiment with SN12C renal. For the same compound, the growth in the experiment with UO-31 renal is 21.4%; in the experiment with TK-10 renal it was 28.5%; in the experiment with ACHN renal, 16.7%; with CAKI-1 renal, 25.6%; in the experiment on A498 renal, -10.6% (active); with CCRF-CEM leukemia it was 6.84% (active). In the experiment on MOLT-4 leukemia, the growth was 11.6%.

As to `CCCCCCC(C(=O)OCC)(C(=O)OCC)C1CCCCCC1`, the growth is 97.5% in the experiment on HCT-15 colon; 98.1% in the experiment on HT29 colon; 83.7% with SNB-75 CNS; 99.2% with SNB-19 CNS; 102% in the experiment on PC-3 prostate; 100% in the experiment on SK-MEL-5 melanoma. Further, the growth was 101% in the experiment with UACC-62 melanoma; 101% in the experiment with LOX IMVI melanoma; 106% in the experiment with SK-MEL-28 melanoma; 114% in the experiment with SK-MEL-2 melanoma; 101% with SN12C renal; 90.6% with UO-31 renal. Further, the growth with TK-10 renal is 102%; in the experiment with ACHN renal, 101%; with A498 renal it was 96.7%; in the experiment on MOLT-4 leukemia, 104%.

In the case of `COc1cc(OC)c(NC(=O)n2ncc3cc(Nc4ncnc5ccccc45)ccc32)cc1Cl`, the growth in the experiment with HCT-15 colon is 93.8%; in the experiment with HT29 colon it was 80.3%; in the experiment with SNB-75 CNS, 118%; in the experiment on SNB-19 CNS, 90.6%; in the experiment on PC-3 prostate, 97.5%; in the experiment on SK-MEL-5 melanoma it was 94.3%. Also, the growth was 105% in the experiment with UACC-62 melanoma; 102% in the experiment on LOX IMVI melanoma; 98.7% with SK-MEL-28 melanoma; 102% in the experiment with SK-MEL-2 melanoma; 33% in the experiment with EKVX NSCLC; 95.6% in the experiment on SN12C renal. In addition, the growth was 64.1% in the experiment with UO-31 renal; 30.8% in the experiment on TK-10 renal; 55.1% in the experiment with ACHN renal; 53.6% in the experiment with CAKI-1 renal; 54.2% in the experiment on A498 renal; 102% in the experiment with CCRF-CEM leukemia. Moreover, in the experiment on MOLT-4 leukemia, the growth was 96.3%.

Values taken from PubChem BioAssay (NCI).
